About 79,000 compounds went through this panel and 15% of them were active in at least one assay; those are over-represented in the sample as a whole. Calls of active or inactive are those of the source. No stated cut-off is given here; in the data, active means growth inhibition above about 70%; inactive means the rest.
Experiments:
[1] = NCI Yeast Anticancer Drug Screen. Data for the rad52 strain (AID 147);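 further: 0% = growth of vehicle-treated control cultures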; conditions: S. cerevisiae rad52 mutant growth inhibition, active compounds read high
Summary of the method: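 DNA repair-defective yeast; compound exposure; growth scored against vehicle controls.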

[2] = NCI Yeast Anticancer Drug Screen. Data for the wt1 strain (AID 149);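 further: 0% = growth of vehicle-treated wt1 cultures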; conditions: S. cerevisiae wt1 strain (SPY 50644) growth inhibition, active compounds read high
Summary of the method: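 Compounds are added to wt1 yeast cultures. Growth is then measured. Inhibition is expressed relative to vehicle-treated controls.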

[3] = NCI Yeast Anticancer Drug Screen. Data for the rad50EPP+ strain (AID 151);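 further: 0% = growth of vehicle-treated control cultures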; conditions: S. cerevisiae rad50 mutant strain, active compounds read high
Summary of the method: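 rad50EPP+ yeast treated with test compounds. Readout: growth vs vehicle control.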

[4] = NCI Yeast Anticancer Drug Screen. Data for the mgt1 strain (AID 153); conditions: S. cerevisiae mgt1 mutant growth inhibition, active compounds read high
Summary of the method: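 Growth inhibition relative to vehicle controls was scored for the mgt1 yeast strain after compound exposure.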

[5] = NCI Yeast Anticancer Drug Screen. Data for the rad50 strain (AID 155);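 further: 0% = growth of vehicle-only cultures of the same strain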; conditions: S. cerevisiae rad50 strain growth inhibition, active compounds read high
Summary of the method: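 Inhibition values express reduced yeast growth in compound-treated cultures relative to vehicle-treated controls.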

[6] = NCI Yeast Anticancer Drug Screen. Data for the mec2-1 strain (AID 157); conditions: S. cerevisiae mec2-1 strain, active compounds read high
Summary of the method: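 Growth inhibition is read against vehicle-treated controls after compound exposure of the mec2-1 yeast strain, which is defective in DNA damage repair or cell cycle control.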

[7] = NCI Yeast Anticancer Drug Screen. Data for the sgs1 mgt1 strain (AID 161);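 further: 0% = growth of cultures given vehicle only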; conditions: S. cerevisiae sgs1 mgt1 strain, active compounds read high
Summary of the method: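 Percent growth inhibition was derived by comparing compound-exposed mutant yeast with vehicle-exposed cultures. The strain carries alterations in DNA damage repair.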

[8] = NCI Yeast Anticancer Drug Screen. Data for the CLN2oe strain (AID 163);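 further: 0% = growth of vehicle-only control cultures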; conditions: S. cerevisiae CLN2oe strain, active compounds read high
Summary of the method: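 Compound-treated yeast; growth vs vehicle ctrl = % inhibition. Genetically altered strain (cell-cycle control).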

[9] = NCI Yeast Anticancer Drug Screen. Data for the cln2 rad14 strain (AID 165);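 further: 0% = growth equal to vehicle treated cultures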; conditions: S. cerevisiae cln2 rad14 strain, active compounds read high
Summary of the method: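 Growth inhibition, relative to vehicle-treated controls, is the read-out. The test organism is a yeast strain with defined genetic alterations, cln2 rad14.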

[10] = NCI Yeast Anticancer Drug Screen. Data for the bub3 strain (AID 167); conditions: S. cerevisiae bub3 mutant strain, active compounds read high
Summary of the method: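 Steps: expose the mutant yeast strain to compound; grow alongside vehicle-treated cultures; measure growth; express inhibition against the vehicle cultures.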

[11] = NCI Yeast Anticancer Drug Screen. Data for the mlh1 strain (AID 171);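 further: 0% = growth of vehicle-treated control cultures of the same strain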; conditions: S. cerevisiae mlh1 strain growth inhibition, active compounds read high
Summary of the method: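 Compounds are applied to a genetically altered yeast strain, and its growth is compared with that of vehicle-treated cultures to give percent inhibition.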

[12] = NCI Yeast Anticancer Drug Screen. Data for the sgs1 strain (AID 173);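 further: 0% = growth of vehicle-only control cultures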; conditions: S. cerevisiae sgs1 mutant, active compounds read high
Summary of the method: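 Compounds applied to genetically altered yeast; growth compared with vehicle-treated cultures to give % inhibition.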

[13] = NCI Yeast Anticancer Drug Screen. Data for the mlh1 rad18 strain (AID 175); conditions: S. cerevisiae mlh1 rad18 strain growth inhibition, active compounds read high
Summary of the method: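 Cells of a genetically altered yeast strain, deficient in DNA damage repair, were treated with compound. Their growth was then compared with that of vehicle-treated cultures to give inhibition.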

[14] = NCI Yeast Anticancer Drug Screen. Data for the rad18 strain (AID 177); conditions: S. cerevisiae rad18 mutant growth inhibition, active compounds read high
Summary of the method: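 Compounds are applied to a repair-deficient yeast strain, and growth is compared with that of vehicle-treated cultures to give percent inhibition.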

[15] = at 5.0 µM (retest, dose inferred, filed as 0.5)
[16] = at 50.0 µM (retest, dose inferred, filed as 5.0)

Measured: growth inhibition

CCC(C)(C)c1ccc(Oc2ccccc2)c(N)c1
active: [1]; at 11.0 µM 96% | [1]; at 33.0 µM 99% | [1]; at 100.0 µM 98% | [2]; at 11.0 µM 97% | [2]; at 33.0 µM 99% | [2]; at 100.0 µM 98% | [3]; at 33.0 µM 84% | [3]; at 100.0 µM 90% | [4]; at 11.0 µM 96% | [4]; at 33.0 µM 99% | [4]; at 100.0 µM 99% | [5]; at 11.0 µM 94% | [5]; at 33.0 µM 98% | [5]; at 50.0 µM 90.5% | [5]; at 100.0 µM 99% | [6]; at 11.0 µM 96% | [6]; at 33.0 µM 99% | [6]; at 50.0 µM 93.2% | [6]; at 100.0 µM 99% | [7]; [16] 97% | [7]; at 50.0 µM 93.5% | [8]; at 11.0 µM 96% | [8]; at 33.0 µM 99% | [8]; at 100.0 µM 97% | [9]; [16] 99% | [9]; at 50.0 µM 92.3% | [10]; at 11.0 µM 95% | [10]; at 33.0 µM 99% | [10]; [16] 99% | [10]; at 50.0 µM 92.3% | [10]; at 100.0 µM 98% | [11]; at 11.0 µM 95% | [11]; at 33.0 µM 98% | [11]; at 100.0 µM 98% | [12]; at 11.0 µM 94% | [12]; at 33.0 µM 99% | [12]; at 100.0 µM 98% | [13]; at 50.0 µM 91.2% | [14]; at 11.0 µM 94% | [14]; at 33.0 µM 99% | [14]; at 100.0 µM 97%
inactive: [1]; at 1.2 µM -21% | [1]; at 3.7 µM -4% | [2]; at 1.2 µM -15% | [2]; at 3.7 µM -12% | [3]; at 1.2 µM 3% | [3]; at 3.7 µM 36% | [3]; at 11.0 µM 66% | [4]; at 1.2 µM -16% | [4]; at 3.7 µM -1% | [5]; at 1.2 µM -33% | [5]; at 3.7 µM -6% | [5]; [15] 42% | [5]; [16] 51% | [6]; at 1.2 µM -40% | [6]; at 3.7 µM -24% | [6]; [15] 44% | [6]; [16] 50% | [7]; [15] 2% | [8]; at 1.2 µM -22% | [8]; at 3.7 µM -2% | [9]; [15] 62% | [10]; at 1.2 µM -10% | [10]; at 3.7 µM -6% | [10]; [15] 36% | [11]; at 1.2 µM -30% | [11]; at 3.7 µM -18% | [12]; at 1.2 µM -17% | [12]; at 3.7 µM 6% | [13]; [15] 39% | [13]; [16] 45% | [14]; at 1.2 µM -31% | [14]; at 3.7 µM -7%
